± gives the standard deviation of the averaged measurements. The full ranking holds about 25,000 sequences; the median of “ln(normalized median fluorescence intensity)” is about 8.6, and the highest 2% start at about 10. The entries come from a sample that favours the highest values as a whole.
These sequences were tested on PfAP2-EXP AP2 domain (GST-tagged) (assay: gcPBM binding intensity (ln(normalized median fluorescence intensity)); higher = stronger DNA binding).
In short: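 The binding buffer was 1× PBS containing 1% milk, 0.2 mg/ml BSA, 0.5% salmon testes DNA and 0.03% Triton X-100. In it, GST-tagged P. falciparum DNA-binding domains expressed in E. coli were applied for 1 h to an Agilent 4 × 180k array of primer-extended double-stranded 36-bp intergenic genomic probes plus negative controls. Binding intensity, read with Alexa488 anti-GST antibody and a 488 nm scan, is the highest Masliner-normalised natural-log median intensity across replicate spots of either probe orientation.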

Sequence	gcPBM binding intensity (ln)
ATATAATTAAAATGCTCACACACATAAAAAAAAATT [CACACA_site2148]	8.43 ± 0.55
ATAAAAAAAGGACACACACACATATATATATATATA [CACACA_site5662]	10.2 ± 0.42
AAAAAAAAAAAAAACACACACACACCCAAATATATA [CACACA_site1169]	8.71 ± 0.3
AGTGTATATAGAAACATACACACATATTAATTTTAC [CACACA_site3127]	8.3 ± 0.28
TCAACAAAATTGAAGGAACACACATACATATATATA [CACACA_site7940]	8.87 ± 0.23
TGTATAATATTTGGTGCACACAAATTAACAACTGTT [CACACA_site9245]	9.21 ± 0.32
AAGACAAAACAAAGAAGTACATATATATATATATAT [XGTACX_site4067]	10.3 ± 0.4
TCATTCCATACTTTAACACACAAATATATTTAATCC [CACACA_site145]	8.76 ± 0.53
GATGTGATGTATTTGGTATTTTTCGATGTTGGTAGG [CACACA_negctrl_site355]	8.79 ± 0.73
TGAAGGATATATTCCGTGCACATATAAATATATACA	8.735 ± 0.007
TATATATATATATATTGTACACATACATGTAGTTTT [XGTACX_site4848]	10.2 ± 0.29
AATAAATAGATATATACACACATATATGTGTACATA [CACACA_site7476]	8.37 ± 0.29
TTACTACTATATTATACACACATATATTTATTTATA [CACACA_site7274]	8.7 ± 0.4
AAAAAAAAAATTCATTGTACATATATATATATATAT [XGTACX_site8346]	10.2 ± 0.22
TAAAAAAAAACATATACACACAAAAACGTACACATA [CACACA_site1354]	8.86 ± 0.36
ATAAATATGGAGCACACACACATAAACATACATATA [CACACA_site421]	8.84 ± 0.67
ACAAATACAAAAAAAGGTACACACATAATATATTTA [XGTACX_site5515]	8.72 ± 0.51
TTTAATATGAATTTATGTACATATATATATATATAT [XGTACX_site6337]	10.2 ± 0.35
ATGTTCTTTAAAACCACACACCCCCCAACCCCCCTC [CACACA_site2373]	10.6 ± 0.13
AAAAAATGGCTAGTTTGTACACAAAAGTTATTGCAT [XGTACX_site5381]	8.43 ± 0.33
TATATATATATATACACACACACACCCATATATATA [CACACA_site2538]	10.2 ± 0.24
TTATATTTATAAAGGTGTACCTTAAAATGATTTTAC [XGTACX_site3774]	8.19 ± 0.25
CCATAAAAAGGATACACACACACACGCACATATATA [CACACA_site6550]	8.73 ± 0.5

Sequence	gcPBM binding intensity (ln)
GAATATTCACATACTTGTACATATATATATATATAT [XGTACX_site7302]	10.2 ± 0.68
TAATATTATTTTTCAGTGCAATATAACCTTAGAATT [GTGCAC_site9417]	8.38 ± 0.32
GAAAAAAAAAAAAAAAAACACACGGTACATTCAAAG [CACACA_site303]	8.5 ± 0.58
TATATAATTATAAGAACACACATATATATATATATA [CACACA_site2472]	10.2 ± 0.2
TTGTTAATGGTACGAACACACATATAAAGATGCATA [CACACA_site2044]	8.64 ± 0.54
TTTTTTTTTTTTTTTTGTACATATACATATATATAT [XGTACX_site1981]	9.3 ± 0.11
AAATTATAATTAGGAACACACATATATATATATATA [CACACA_site3098]	10.1 ± 0.33
TGTAATCTGGAGAAAAGTACACAGTATCTGGTAGCT [XGTACX_site2039]	8.53 ± 0.34
AGATATATTTTTTAAATTTAAAAATTATAAAATTTA [CACACA_negctrl_site533]	8.07 ± 0.42
TATATATATAAATACACACACACACCCCAAAGCGTA [CACACA_site4211]	9.18 ± 0.46
TATTTTTTTTTTTTTTTTTTTTTAAAACATATCAAT [CACACA_negctrl_site925]	7.95 ± 0.64
ATATATATATATATATGTACACACATCAATCATATT [XGTACX_site4005]	10.2 ± 0.54
GACATATTCCCCCCCACACACACACCCACATACATA [CACACA_site2302]	10.8 ± 0.11
ATATTCAATATATTATGTACACATATATGAGGATAT [XGTACX_site7019]	8.65 ± 0.41
ATATATATATATATATGTACATAAATATTTTAAAAT [XGTACX_site4980]	10.3 ± 0.4
GTAATCCACAAACACACACACATACACATATATATA [CACACA_site2728]	8.78 ± 0.34
CACAAATATATACATACACACATATATACACATATA [CACACA_site8024]	8.47 ± 0.34
CAACATTTGAAACACACACACATACAAACAAACAAA [CACACA_site3306]	8.89 ± 0.47
AATCTTCTTAATTGTAGTACACAATTTATAAACAAA [XGTACX_site8706]	8.61 ± 0.3
GTTTGGTGGTGTTTTGGTACGTACGGGGGTGTATGT [XGTACX_site1211]	9.66 ± 0.2
TATAAAAAAAAAAAATATATATATATATAAATATAA [TGCATGCA_negctrl_site367]	8.2 ± 0.31
AATAATAAATAAATGTGTACTTAAAAATATTATATT [XGTACX_site3005]	8.44 ± 0.33
ATATATGGGGCGCAGGAAAAGAGTTTTGGAAATAAA [CACACA_negctrl_site1265]	9.08 ± 0.49
